Screening data (PubChem BioAssay)
Most compounds without a hit are left out; they make up all but 9.6% or so of the library.
Insulin prom up = MIN6 insulin promoter up-regulation | MIN6 insulin promoter-GFP reporter, high-content imaging; active compounds read high | z-score at 5 µM | 190,000 compounds, 0.3% hits | AID 1625;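 active = z-score above 3 at 5 µM with at least 500 cells counted in the well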
L major viab = inhibitors of Leishmania major promastigote growth; AID 1063; inhibition, % at 10 µM; Leishmania major promastigotes, resazurin fluorescence viability; 200,000 compounds, 9% hits; in the data active = inhibition above about 50%;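 also: promastigotes grown with compound for 44 hours at 28 °C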
Insulin prom inh = TRM-6 insulin promoter activity inhibition; TRM-6 cells (human fetal islet line), insulin promoter-eGFP reporter, imaging; reporter expression induced with tamoxifen; inhibition, % at 2 µM; 130,000 compounds, 0.9% hits; AID 1273;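 active = inhibition above the mean plus 3 SD, with well images judged a real hit on visual review, cut at about 60% in these data, passing the limit was not always enough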
Autophagy HCS = modulators of autophagy; MEF GFP-LC3 puncta imaging; test concentration mostly 10 µM; AID 463193; 190,000 compounds, 0.98% hits; calls only at 10 µM (by protocol);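 active = percentage of spot-positive cells more than 3 SD above its plate mean, without a fluorescence outlier flag or 80% toxicity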;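 also: spot-positive cell cutoff set from DMSO-treated cells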
bCat KO growth = beta-catenin-lacking colon tumor cell growth suppression | 140,000 compounds, 1.5% hits | viability, % at 10 µM | AID 818 | HCT116 beta-catenin knockout viability, CellTiter-Glo, 60 h; active compounds read low;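 active = viability at or under a set limit, the compound median less 4 SD, cut at about 6% in these data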;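 also: 0% = Hyamine 1622 control at 20 µM and 100% = untreated cell control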
HCT116 PTEN-null = suppresses growth of cells with PTEN deletion; HCT116 PTEN-null viability, CellTiter-Glo, 60 h; active compounds read low; viability, % at 10 µM; 140,000 compounds, 1.2% hits;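 active = viability at or below a set limit, 4 SD under the median of all tested compounds, cut at about 3.7% in these data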;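 also: PTEN knockout HCT116 line with beta catenin targeted HCT116 as companion control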
* = called active by the depositor; i = inactive; ? = inconclusive; · = not tested or not shown; + = active, no number.

SMILES | Insulin prom up | L major viab | Insulin prom inh | Autophagy HCS | bCat KO growth | HCT116 PTEN-null
CC1(C)CC(=O)C(=Cc2cn(-c3ccccc3)nc2-c2ccc(Cl)cc2)C(=O)C1 | 0.79 | 69* | 50 | i | 14 | 8
CCOC(=O)C1CCCN(C(=O)CCc2ccccc2)C1 (centres undefined) | · | -5 | ? | i | 94 | 85
COc1cc(CCC(=O)Nc2ccc(Cl)c(C(F)(F)F)c2)cc(OC)c1OC | 0.08 | 37 | -277 | i | 92 | 82
COc1cc2c(cc1NC(=O)Nc1ccc(C)cc1)oc1ccccc12 | -1 | 98* | -29 | i | 95 | 91
O=C(Nc1cccc(Cl)c1)N(CCN1CCOCC1)Cc1ccccc1F | -0.59 | 1 | -17 | i | 94 | 88
Cc1cc(-c2nn(-c3ccccc3F)cc2CNCCc2cnc[nH]2)c(C)s1 | 1.4 | 98* | · | i | · | ·
CCNC(=S)N1CCN(Cc2ccc3c(c2)OCO3)CC1 | -0.09 | -6 | · | i | · | ·
Cc1ccc(C)c(-c2cc(C(=O)NNC(=S)NCC(C)C)c3ccccc3n2)c1 | -0.36 | -4 | · | i | 74 | 68
COc1cc2cc3c(N)c(C(=O)NCc4ccco4)sc3nc2cc1OC | -1.7 | 81* | · | i | 59 | 50
Cn1c(=O)c2c(nc(CN3CCN(c4ccccc4F)CC3)n2CCN2CCOCC2)n(C)c1=O | -0.06 | 2 | -5 | i | 92 | 93
Cc1ccc(C2=N/C(=C\N3CCCCC3)C(=O)O2)cc1 | 1 | 11 | 36 | i | 104 | 100
Cc1cc(C)c2cc(CN(Cc3cccnc3)C(=O)c3ccc(F)cc3)c(Cl)nc2c1 | -0.09 | 98* | -130 | i | 60 | 52
CC(OC(=O)c1cc2c(ccc3ccccc32)oc1=O)c1nc2ccccc2s1 (centres undefined) | -0.04 | -7 | 23 | i | 93 | 96
Clc1ccc(OCCOCCOc2cccc3cccnc23)c(Br)c1 | -0.18 | -5 | -10 | i | 53 | 57
Cc1cccc(C)c1Nc1nnc(SCC(=O)Nc2cc(S(=O)(=O)N3CCCCC3)ccc2Cl)s1 | -1.2 | 50* | 8 | i | 70 | 67
CCN(CC(=O)Nc1ccc(C(C)=O)cc1)CC(=O)Nc1cccc(OC)c1 | -0.93 | 1 | -24 | i | · | ·
COc1ccc(C2C3=C(CC(C)(C)CC3=O)Nc3cc4c(cc32)OCO4)cc1 (centres undefined) | -1.4 | 99* | 23 | i | 86 | 83
CCC(C)(C)n1nnnc1C(c1ccc(C)cc1)N1CCCC1 (centres undefined) | · | 65* | · | i | 90 | 95
CN(CC(=O)N1CCCC1)S(=O)(=O)c1ccc2ccccc2c1 | 0.35 | -4 | 0 | i | · | ·
S=c1[nH]c(-c2ccc(Cl)cc2)cs1 | 0.63 | 67* | 9 | i | · | ·
COC(=O)c1cccc(NC(=O)c2ccco2)c1 | · | 45 | -222 | i | 108 | 102
O=C(CCl)c1ccc2c(c1)CCN2C(=O)C1CCCCC1 | 0.94 | 100* | 15 | i | · | ·
Fc1ccc(Cn2nnc(-c3ccc(CN4CCOCC4)cc3)n2)cc1 | -0.23 | 95* | -25 | i | 90 | 90
O=C(c1ccccc1)c1c[nH]c(C(=O)NCc2cccnc2)c1 | 0.64 | 2 | · | i | 89 | 96
CCOC(=O)N1CCN(C(=O)CS(=O)Cc2nc(-c3cccc(C)c3)oc2C)CC1 (centres undefined) | -0.39 | -6 | · | i | 99 | 100
SMILES | Insulin prom up | L major viab | Insulin prom inh | Autophagy HCS | bCat KO growth | HCT116 PTEN-null
CCc1nc(C)cn1S(=O)(=O)c1cc(Br)ccc1OC | 0.54 | 67* | · | i | 93 | 98
Cn1cnnc1SC1c2cccc3cccc(c23)C1NS(=O)(=O)c1ccc(Cl)cc1 (centres undefined) | 0.05 | 53* | -19 | i | 78 | 88
CCN1CCN(c2cc(C)c3cc(NC(=S)N(CC)CC)ccc3n2)CC1 | 0.25 | 7 | · | i | · | ·
CCOC(=O)c1c(C)n(C)c2ccc(OCC(O)CN(CC)CC)cc12 (centres undefined) | 0.1 | 99* | · | i | 82 | 93
O=C(CSc1ncc(C(F)(F)F)cc1Cl)N1CCN(S(=O)(=O)c2ccc(Cl)cc2)CC1 | 0.1 | 90* | -43 | i | 43 | 36
CC1CN(CC(O)COCc2ccc3c(c2)OCO3)CC(C)O1 (centres undefined) | -0.42 | 69* | -12 | i | · | ·
COCCn1nnnc1C(c1cc2ccc(C)cc2[nH]c1=O)N(Cc1ccco1)Cc1cccs1 (centres undefined) | -0.9 | 27 | · | i | 78 | 67
O=C(Nc1ccccc1)C1=C(O)CC(c2ccc(Cl)cc2)N2CCN=C12 (centres undefined) | 0.09 | 92* | 28 | i | 82 | 81
CCCCOc1ccc(C(=O)N/N=C/c2ccc(OCCN3CCCCC3)c(OC)c2)cc1 | 0.24 | 100* | 10 | i | 43 | 40
CCOc1cccc(CNCCO)c1OCc1ccc(Cl)cc1 | · | 10 | -56 | i | 80 | 86
Cc1cc(C)nc(N2CCCC(C(=O)Nc3cc(F)ccc3C)C2)n1 (centres undefined) | -0.27 | 8 | 50 | i | 95 | 93
Brc1ccc(CN2CCN(c3ccccn3)CC2)s1 | -0.28 | -1 | 64 | i | 74 | 80
CCC1CCCCN1S(=O)(=O)c1ccc(NC(=O)CSc2ncccc2C(=O)O)cc1 (centres undefined) | 0.62 | -7 | · | + | 105 | 109
CC1=C(C(=O)Nc2ccccc2C)C(c2ccc(C)o2)n2c(s/c(=C/c3ccccc3)c2=O)=N1 (centres undefined) | -0.14 | 75* | 77* | i | 1.1* | 46
O=C(Nc1ccc2nc(-c3ccccc3)[nH]c2c1)c1cccs1 | · | 20 | 77* | i | 50 | 48
Cc1cc2nc(N=C(N)N)nc(C)c2cc1C | -1.1 | 100* | · | i | · | ·
O=C(C1=C[C@H](c2csc3ccccc23)C[C@H](OCc2ccc(CO)cc2)O1)N1CCN(Cc2ccc3c(c2)OCO3)CC1 | -0.67 | 66* | · | i | · | ·
O=C(NCc1cccnc1)c1cccn2c(=O)c3sccc3nc12 | -0.46 | 7 | · | i | 99 | 100
Cc1ccccc1NC(=O)COc1ccc2oc(=O)cc(C)c2c1 | 1 | -6 | · | i | · | ·
CCCCN(CC)C(=O)C1CCC(=O)N(c2ccc(OC)cc2)C1c1ccc(OC)c(OC)c1 (centres undefined) | · | 8 | · | i | · | ·
CC(=O)NC1C(Oc2cccc(C)c2)OC2COC(c3ccco3)OC2C1O (centres undefined) | -0.26 | 44 | 32 | i | 102 | 99
COc1ccc2oc(=O)c(C(=O)NCC3CCCO3)cc2c1 (centres undefined) | 0.63 | -1 | · | i | 98 | 114
CCC(C)c1ccccc1OCCOCCN1CCCC1 (centres undefined) | 0.67 | 98* | 8 | i | 88 | 78
Cc1ccc(NCC(O)C(O)C(O)CO)cc1C (centres undefined) | -0.28 | -5 | -427 | i | 79 | 97
O=C(CSCc1ccc(Cl)cc1)Nc1ccc(S(=O)(=O)N2CCOCC2)cc1 | -0.01 | 88* | 5 | i | 86 | 90
SMILES | Insulin prom up | L major viab | Insulin prom inh | Autophagy HCS | bCat KO growth | HCT116 PTEN-null
CON/C=N/C(=S)Nc1ncc(C(F)(F)F)cc1Cl | -0.19 | -3 | · | i | · | ·
Clc1ccc(OCCN2CCCCC2)c(Cl)c1 | -0.65 | 99* | -35 | i | 98 | 91
CCCNC(=O)c1ccccc1NC(=O)c1ccccc1N(C)S(C)(=O)=O | · | -7 | -310 | i | 97 | 105
CN(C)CCn1c(=O)n(Cc2ccco2)c(=O)c2c3c(sc21)CCCCC3 | -0.36 | 88* | -46 | i | 66 | 74
O=C(NCc1ccccc1Cl)C1CCCN(c2nc3ccsc3c(=O)s2)C1 (centres undefined) | -0.37 | -13 | · | i | · | ·
Cc1sc2ncnc(Sc3ccccc3C(=O)O)c2c1C | 0.04 | 0 | -20 | i | · | ·
